This note sets out measurements from PubChem BioAssay.

For part of these data: Potency and affinity values are given separately. Activity calls are given as the source filed them.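 Rule for the calls, unless noted: active = fitted half-maximal concentration within 10 nM to 100 µM, steepness 0.5 to 2, significant signal drop, low assay interference; inactive = the rest.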

The target of experiment [1] is Cell division control protein 42 homolog (Homo sapiens) (UniProt P60953). Put plainly: activated mutant Cdc42 GTP-binding inhibitors, dose response, biochemical, multiplex bead flow cytometry, Bodipy-FL-GTP (AID 1333;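 active = fitted half-maximal concentration within the tested dose range, moderate curve steepness, a statistically real signal drop, and little compound fluorescence or tag-binding interference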). (In general: In flow cytometry, cells or beads pass a laser one at a time.)
Sequence of Cell division control protein 42 homolog (Homo sapiens) (P60953 whole entry, looked up): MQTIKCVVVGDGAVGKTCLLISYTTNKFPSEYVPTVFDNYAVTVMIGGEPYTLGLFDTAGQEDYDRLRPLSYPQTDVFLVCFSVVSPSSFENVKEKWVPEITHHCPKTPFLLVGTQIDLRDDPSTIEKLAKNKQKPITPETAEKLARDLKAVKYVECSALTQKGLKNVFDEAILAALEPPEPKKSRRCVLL
For experiment [2] the target is unchanged. Description: wildtype Cdc42 GTP-binding inhibitors, dose response, biochemical, multiplex bead flow cytometry, Bodipy-FL-GTP (AID 1334;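 active = fitted half-maximal concentration within the tested range, moderate curve steepness, significant signal drop, and little compound fluorescence or bead-linkage interference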). Conditions: bead-based flow cytometry, Bodipy-FL-GTP binding to GST-Cdc42; at 100 µM (top of the series) unless noted.
For experiment [3], the target named is GTPase HRas (Homo sapiens) (UniProt P01112). Put plainly: inhibitors of GTP binding to wildtype Ras, dose response, biochemical, multiplex bead flow cytometry (AID 1335). To be noted: bead-based flow cytometry, Bodipy-GTP binding to GST-Ras; at 100 µM (top of the series) unless noted.
Sequence of GTPase HRas (Homo sapiens) (P01112 whole entry, looked up): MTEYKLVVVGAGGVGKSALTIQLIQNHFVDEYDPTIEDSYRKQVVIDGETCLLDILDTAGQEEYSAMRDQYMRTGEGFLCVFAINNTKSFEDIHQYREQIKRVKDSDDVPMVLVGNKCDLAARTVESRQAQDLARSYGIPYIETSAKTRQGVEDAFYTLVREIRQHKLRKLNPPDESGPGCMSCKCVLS
In experiment [4] the test system is Ras-related protein Rab-7a (dog), GTP binding. Description: Rab7 GTP binding inhibitors, potency, dose response, biochemical, wildtype, multiplex bead flow cytometry (AID 1336; call rule not given here).
Experiment [5] concerns the target Ras-related C3 botulinum toxin substrate 1 (Homo sapiens) (UniProt P63000). Put plainly: wildtype Rac1 GTP binding inhibitors, dose response, biochemical, multiplex bead flow cytometry (AID 1340;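 active = dose curve with midpoint inside tested range, moderate steepness, plateau gap beyond fit error, low compound glow and bead-link interference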). To be noted: GST-Rac1 beads, Bodipy-FL-GTP binding; at 100 µM (top of the series) unless noted.
For experiment [6], the target named is GTPase HRas (Homo sapiens) (UniProt P01112). Description: activated Ras mutant GTP binding inhibitors, dose response, biochemical, multiplex bead flow cytometry (AID 1341;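 active = dose-response curve with midpoint inside the tested range, moderate steepness, significant amplitude and little compound fluorescence or bead-attachment interference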;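 note: GST-tagged constitutively activated Ras mutant immobilized on beads and multiplexed with other GTPases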).

As for `COc1ccc(C2=Nn3c(nnc3-c3ccccc3)SC2)cc1OC`, the molecule was classed as inactive in experiment [1], in experiment [4] and in experiment [6]. The fluorescence, percent of control (lower = inhibition) in experiment [2] is 37.5%. Moreover, the GTP binding, percent of control in experiment [3] stood at 86%. Besides, the GTP binding signal, raw median fluorescence (lower = inhibition) (MCF (arbitrary fluorescence units)) in experiment [5] amounted to 214.

For `O=C(N/N=C/c1ccco1)c1ccc(C(=O)N/N=C/c2ccco2)o1`, the molecule was called inactive in experiment [1], in experiment [4] and in experiment [6]. Moreover, the fluorescence, percent of control (lower = inhibition) in experiment [2] stood at 32.1%. Besides, in experiment [3], the GTP binding, percent of control is 72.4%. The molecule also showed a GTP binding signal, raw median fluorescence (lower = inhibition) (MCF (arbitrary fluorescence units)) in experiment [5] of 184.

As for `S=c1[nH]nc(-c2ccco2)n1-c1ccc(Cl)cc1`, the outcome in experiment [1], in experiment [4] and in experiment [6] was inactive. The molecule also gave a fluorescence, percent of control (lower = inhibition) in experiment [2] of 28.4%. In experiment [3], this molecule yielded a GTP binding, percent of control of 67.6%. In experiment [5], this molecule returned a GTP binding signal, raw median fluorescence (lower = inhibition) (MCF (arbitrary fluorescence units)) of 209.

As for `Cc1ccc(C(=O)O)c(OCCc2c(C)cccc2C)n1`, the result in experiment [1], in experiment [4] and in experiment [6] was inactive. In addition, the fluorescence, percent of control (lower = inhibition) in experiment [2] came out at 64.4%. In experiment [3], this molecule came in with a GTP binding, percent of control of 224%. Besides, in experiment [5], the GTP binding signal, raw median fluorescence (lower = inhibition) (MCF (arbitrary fluorescence units)) was 57.

For the molecule `NC(=O)c1c(NC(=O)c2cnccn2)sc2c1CCCC2`, the outcome in experiment [1], in experiment [4] and in experiment [6] was inactive. Besides, the fluorescence, percent of control (lower = inhibition) in experiment [2] is 94.1%. In experiment [3], the GTP binding, percent of control came to 134%. In addition, the GTP binding signal, raw median fluorescence (lower = inhibition) (MCF (arbitrary fluorescence units)) in experiment [5] was found to be 217.

For the molecule `COc1cccc(/C=N/Nc2nn3cnnc3c3ccccc23)c1`, the result in experiment [1], in experiment [4] and in experiment [6] was inactive. The fluorescence, percent of control (lower = inhibition) in experiment [2] stood at 36.5%. The molecule also displayed a GTP binding, percent of control in experiment [3] of 47.3%. For the same molecule, in experiment [5], the GTP binding signal, raw median fluorescence (lower = inhibition) (MCF (arbitrary fluorescence units)) came out at 120.

Consider `C=CCn1c(-c2csc(-c3ccc(Cl)cc3)n2)n[nH]c1=S`, for which the result in experiment [1], in experiment [4] and in experiment [6] was inactive. In experiment [2], this molecule registered a fluorescence, percent of control (lower = inhibition) of 40.8%. The molecule also displayed a GTP binding, percent of control in experiment [3] of 89.3%. The GTP binding signal, raw median fluorescence (lower = inhibition) (MCF (arbitrary fluorescence units)) in experiment [5] was determined as 262.

Take `O=C(CNC(=O)Cc1ccccc1)N=Nc1c(O)n(Cc2ccc3c(c2)OCO3)c2ccccc12`: the call in experiment [1], in experiment [4] and in experiment [6] was inactive. This molecule came in with a fluorescence, percent of control (lower = inhibition) in experiment [2] of 36.1%. For the same molecule, the GTP binding, percent of control in experiment [3] was 48.5%. The GTP binding signal, raw median fluorescence (lower = inhibition) (MCF (arbitrary fluorescence units)) in experiment [5] turned out to be 112.

`COCCCNc1nc(=S)[nH]c2cc(OC)c(OC)cc12`: the molecule was classed as inactive in experiment [1], in experiment [4] and in experiment [6]. Also, in experiment [2], the fluorescence, percent of control (lower = inhibition) came out at 32.5%. The molecule also came in with a GTP binding, percent of control in experiment [3] of 41.5%. Further, the GTP binding signal, raw median fluorescence (lower = inhibition) (MCF (arbitrary fluorescence units)) in experiment [5] was 99.

Take `CN(Cc1ccccc1)c1ccc([N+](=O)[O-])cc1C(=O)O`: the molecule was classed as inactive in experiment [1], in experiment [4] and in experiment [6]. This molecule yielded a fluorescence, percent of control (lower = inhibition) in experiment [2] of 41%. Further, the GTP binding, percent of control in experiment [3] amounted to 87.3%. The GTP binding signal, raw median fluorescence (lower = inhibition) (MCF (arbitrary fluorescence units)) in experiment [5] turned out to be 276.

With `Cc1sc2nc3c(SC(C)C(=O)O)cc(C(=O)c4ccccc4O)cn3c(=O)c2c1C` (stereo not given), the result in experiment [1], in experiment [4] and in experiment [6] was inactive. This molecule came in with a fluorescence, percent of control (lower = inhibition) in experiment [2] of 29.3%. In experiment [3], this molecule had a GTP binding, percent of control of 72.1%. For the same molecule, the GTP binding signal, raw median fluorescence (lower = inhibition) (MCF (arbitrary fluorescence units)) in experiment [5] was determined as 186.

Regarding `Cc1ccc(/C=C(\CCC(=O)O)c2nc3ccccc3s2)cc1[N+](=O)[O-]`, the result in experiment [1], in experiment [4] and in experiment [6] was inactive. In experiment [2], this molecule returned a fluorescence, percent of control (lower = inhibition) of 24.9%. In addition, in experiment [3], the GTP binding, percent of control came out at 70.3%. Moreover, the GTP binding signal, raw median fluorescence (lower = inhibition) (MCF (arbitrary fluorescence units)) in experiment [5] is 216.

For `NC(=O)N=Nc1c(O)[nH]c2c(Br)cc(Br)cc12`, the molecule was called inactive in experiment [1], in experiment [4] and in experiment [6]. Also, the fluorescence, percent of control (lower = inhibition) in experiment [2] was determined as 37.2%. Also, the GTP binding, percent of control in experiment [3] amounted to 81.4%. In experiment [5], this molecule yielded a GTP binding signal, raw median fluorescence (lower = inhibition) (MCF (arbitrary fluorescence units)) of 213.

For the molecule `COc1cc(/C=N/NC(=O)C(Cc2c[nH]c3ccccc23)NC(=O)OCc2ccccc2)cc([N+](=O)[O-])c1O` (stereo not given), the molecule was called inactive in experiment [1], in experiment [4] and in experiment [6]. The same molecule displayed a fluorescence, percent of control (lower = inhibition) in experiment [2] of 29.6%. In addition, in experiment [3], the GTP binding, percent of control is 74%. This molecule also returned a GTP binding signal, raw median fluorescence (lower = inhibition) (MCF (arbitrary fluorescence units)) in experiment [5] of 208.

`CCOC(=O)Cn1nnnc1C(CC)N(Cc1ccccc1)Cc1cc2cc(C)ccc2[nH]c1=O` (stereo not given): the result in experiment [1], in experiment [4] and in experiment [6] was inactive. In experiment [2], this molecule showed a fluorescence, percent of control (lower = inhibition) of 83.7%. Further, the GTP binding, percent of control in experiment [3] came out at 155%. For the same molecule, in experiment [5], the GTP binding signal, raw median fluorescence (lower = inhibition) (MCF (arbitrary fluorescence units)) was 182.
